High-throughput results: PubChem, The Scripps Research Institute Molecular Screening Center
NR2F2 inh – blocks human COUP-TFII nuclear receptor. HEK293T NGFI-A luciferase reporter, luminescence. 370,000 tested, 0.7% active. inhibition, % at 8.6 µM. P24468;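 active = inhibition above a per-plate cutoff, mean inhibition of test wells between control levels plus 3 SD, cut at about 38% in these data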;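 also: cells cotransfected with COUP-TFII expression vector driving the NGFI-A reporter; 0% = median of COUP-TF2 test wells and 100% = reporter-only cells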
LRH-1 inv ag – NR5A2 inverse agonism in reporter assay | HEK293T StAR-luciferase reporter, LRH-1 transfected, 24 h | inhibition, % at 3.6 µM | 360,000 tested, 0.13% active | O00482;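 active = inhibition above the mean inhibition of all tested compounds plus 3 SD, cut at about 73% in these data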;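 also: 0% = DMSO wells and 100% = reporter-only cells lacking LRH-1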
NCOA1 inh – human NCOA1 inhibition | inhibition, % at 3.6 µM | 360,000 tested, 0.12% active | Q15788 | AID 588354 | HEK293 GAL4-SRC1 luciferase reporter, luminescence;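 active = inhibition above the campaign mean plus 3 SD, with each screening campaign given its own cutoff, cut at about 60% in these data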;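 also: 0% = DMSO treated cells and 100% = gossypol at 36 µM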
NCOA3 inh – inhibits human SRC3 coactivator; Q9Y6Q9; HEK293 GAL4-SRC3 luciferase reporter, luminescence; inhibition, % at 3.6 µM; 360,000 tested, 0.17% active; AID 588352;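 active = inhibition above a per-campaign cutoff, the mean of all compounds plus 3 SD, cut at about 60% in these data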;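 also: 0% = DMSO-treated cells and 100% = gossypol-treated cells at 36 µM; higher means less SRC3-driven luciferase light from the GAL4 reporter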
NCOA2 inhibitor – inhibits human steroid receptor coactivator 2; Q15596; HEK293 GAL4-SRC2 luciferase reporter, luminescence; inhibition, % at 9 µM; 370,000 tested, 0.17% active; AID 651957;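 active = inhibition above the mean inhibition of all tested compounds plus 3 SD, set per campaign, cut at about 52% in these data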;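 also: 0% = DMSO treated cells and 100% = cells given Gossypol at 36 µM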
* = called active by the depositor; / = no result shown. Sampled rows, rich in hits. Any-hit rate of the full collection: about 0.81%.

SMILES	NR2F2 inh	LRH-1 inv ag	NCOA1 inh	NCOA3 inh	NCOA2 inhibitor
O=S(=O)(CC1NCCc2ccccc21)NCc1ccc(F)cc1 (centres undefined)	6	/	/	/	-5
COc1cc(C(=O)/C=C/c2cccnc2)c([N+](=O)[O-])cc1OC	28	51	40	56	61*
COc1ccc(S[C@]2(C(=O)N(C)C)CC(=O)N(c3ccc(C#N)cc3)[C@@H]2c2ccc(OC)cc2)cc1	-1	/	/	/	12
O=C(NC1CC[C@@]23CCCN2C(=O)CCC[C@H]3C1)c1ccccc1 (some centres undefined)	-7	/	/	/	/
CC(=O)Nc1ccc(NC(=O)c2ccc(-c3ccnn3C)c3ccoc23)cc1	7	9	-1	-10	53*
O=C(CSc1nc(-c2cccs2)cc(C(F)(F)F)n1)Nc1cc(OCC(F)(F)C(F)F)cc([N+](=O)[O-])c1	-2	-32	76*	13	-7
COc1ccc(C(=O)C(CCC(CNC(C)(C)C)C(=O)c2ccc(OC)cc2)CNC(C)(C)C)cc1 (centres undefined)	3	12	23	35	54*
O=C(Nc1ccc(N2CCCCCC2)cc1)c1ccccc1Cl	-46	-129	-126	-87	-117
c1coc(-c2nnc3n2N=C(c2ccc4c(c2)OCO4)CS3)c1	-22	/	/	/	-19
N=c1c2c(n(Cc3ccc(F)cc3)c3c1CCC3)CCC2	36	74*	36	50	16
CCN(CC)CCn1nc2c3c(cccc3c1=O)-c1ccccc1-2	-66	77*	73*	-52	-198
Nc1cc2ccncc2c2ccccc12	36	66	67*	60	40
CC(=O)NC1CCCCN(Cc2ccc(Cl)cc2)C1=O (centres undefined)	-18	/	/	/	-60
O=C(NC1CCCCC1)C(c1cccnc1)N(C(=O)CCl)c1ccc(F)cc1 (centres undefined)	14	38	54	69*	50
CN(C)c1ccc(C=c2c3ccccc3n3c2c2ccccc2[n+]3C)cc1	51*	73*	13	34	1
COc1cccc(C(=O)N2CCN(C(=O)c3cccc4ccccc34)CC2)c1OC	6	-18	-7	16	-2
COc1ccc(OC)c(CCNC(=O)C(C)n2nc(C)c3c(C)n(-c4ccccc4)nc3c2=O)c1 (centres undefined)	-15	9	-6	3	29
Oc1ccc(N=Nc2ccc3c(c2)OCCO3)c2cccnc12	34	4	37	59	52*
COc1cc(/C=N/NC(=Nc2ccc(C)cc2)c2nc3ccccc3s2)ccc1O	28	-14	84*	85*	25
O=C(O)c1ccc(C#Cc2cccc(F)c2)cn1	-15	/	/	/	5
CC(C)CNS(=O)(=O)CC1NCc2ccccc21 (centres undefined)	-17	/	/	/	-2
CCOC(=O)CCCNC(=O)OC1CCC12CCC(c1ccccc1)CC2 (centres undefined)	-3	/	/	/	2
Cc1ccc(S(=O)(=O)N2c3ccccc3C[C@H]2CC=C(c2ccccc2)c2ccccc2)cc1	3	/	/	/	/
COC(=O)C[C@@H]1CC[C@H]2[C@@H](COc3ccc(NC(=O)Nc4cccc(F)c4)cc3C(=O)N2C)O1	9	/	/	/	14
COc1cccc(NS(=O)(=O)c2ccc3c(c2)N(C(C)=O)CCS3)c1	-1	-3	-1	-1	9
SMILES	NR2F2 inh	LRH-1 inv ag	NCOA1 inh	NCOA3 inh	NCOA2 inhibitor
Nn1cnnc1SCC(=O)Nc1ccc(C2CCCCC2)cc1	-8	-40	-38	-41	-6
Cc1cc(C)nc(-n2nc(C)cc2Nc2ccccc2)n1	28	75*	6	-9	-6
C/C(=N\NC(=S)Nc1cccc(C)c1)c1ccccc1	-3	-2	-40	-30	-9
Cc1nnsc1C(=O)N/N=C/c1ccc2ccccc2c1O	4	-14	81*	84*	18
Cc1ccc(N(Cc2cc(=O)[nH]c3ccccc23)C(=O)CCl)c(C)c1	8	60	27	42	69*
COc1ccc(C2C(O)C(c3c[nH]c4ccccc34)=NN2C(=O)CCl)cc1 (centres undefined)	25	-6	-39	19	73*
C[n+]1c(-c2ccccc2)cc2c(=Cc3ccccc3)c3ccccc3n21	31	58	27	62*	2
C[C@@H]1[C@@H](O)C[C@@]2(C[C@H](O)c3cc(Cl)ccc3O2)O[C@H]1c1ccccc1Cl	-13	/	/	/	-18
Cc1ccccc1CN1CC2=C(CCN(Cc3ccccc3)C2=O)N2CCN=C12	37	85*	49	62*	2
COc1cc(Nc2nc(-c3ccccc3)c3cc(C)ccc3n2)cc(OC)c1OC	-3	5	13	7	93*
Cc1ccc(CSc2nnc(-c3ccccc3)n2Cc2ccco2)cc1	13	/	/	/	-1
OCC1OC(n2cnc3c(NCc4ccco4)ncnc32)C(O)C1O (centres undefined)	-5	57	51	63*	-11
O=[N+]([O-])c1ccc(NC(c2ccccc2)c2ccc3cccnc3c2O)cc1 (centres undefined)	-15	38	73*	87*	20
CCOc1ccc2[nH]c3c(N4CCc5ccccc5C4)ncnc3c2c1	14	-3	5	17	-1
O=C(O)c1ccc(N/N=C/c2ccncc2)cc1	-17	-50	-4	-29	-9
CC1=NN(c2nc3ccccc3[nH]2)C(=O)C1Cc1ccccc1 (centres undefined)	/	81*	51	75*	/
CCOC(=O)c1cc2sccc2n1CC(=O)N1CCc2ccccc21	-8	0	39	67*	-3
COc1ccc(C(C(=O)NC2CCCCC2)N(C(=O)CCl)c2cccc(Cl)c2)cc1 (centres undefined)	-8	16	17	69*	16
Cc1ccc2nc(NC(=O)CCCC(=O)O)sc2c1	36	17	26	32	57*
CC(C)[C@H](NC(=O)C1CC1)C(=O)N1CCC[C@H]1C(=O)NCc1ccccc1	-7	/	/	/	11
COc1ccc2[nH]c3c(c2c1)CCNC3=O	16	36	53	65*	31
Clc1ccc(CSc2nnc(Cn3cnc4ccccc43)o2)cc1	63*	17	1	20	16
O=C(Nc1ccc(Oc2ccccc2)nc1)C1CCN(Cc2cccc(F)c2)CC1	10	0	-25	8	-6
CN(CC(=O)Nc1cccc(F)c1)C(=O)c1cccc(S(=O)(=O)N2CCN(Cc3ccccc3)CC2)c1	26	15	10	9	13
Cc1ccc2cc(CN(Cc3ccco3)S(=O)(=O)c3c(C)ccc4nsnc34)c(=O)[nH]c2c1	-3	-24	-1	-5	77*
COC(=O)[C@]12C[C@H](CC(=O)NCC34CC5CC(CC(C5)C3)C4)C(=O)N(Cc3ccc(Cl)cc3Cl)C1=C[C@H](C1CCCC1)O[C@@H]2C	9	/	/	/	-4
CCCCCC(=O)Nc1cccc(C2=NOC3(C2)C[C@@H](C(N)=O)N(C(=O)Cc2ccc([N+](=O)[O-])cc2)C3)c1 (some centres undefined)	-3	5	-11	-4	-16
C#CCNC(=O)C[C@@H]1C(=O)N(CC=C)C2=CCCCC[C@]21C(=O)OC	-8	/	/	/	-9
